In all, about 3,200 compounds went through this assay and about 2,900 (91%) were called active.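 The calls were made as follows: active = EC50 no more than a set limit of log units above the highest dose; inactive = the rest.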 So high a share suggests a set chosen from earlier hits. The list shows a part of the results. Measured potencies and affinities stand elsewhere.

A short description of the assay: S. pyogenes SKKanGAS kanamycin growth inhibitors – SKKanGAS strain, luminescence, dose confirmation, streptokinase promoter inhibitor project, dose response (AID 1902).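 Also: lower survival reflects blocked streptokinase promoter driving kanamycin resistance gene; 0% = DMSO median and -100% = tetracycline positive control median.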 As to conditions: kanamycin survival, BacTiterGlo, 6 h; at 15 µM (top of the series).
With `N#C/C(=C\c1ccc(/C=C(/C#N)c2nn(CCO)c(N)c2C#N)cc1)c1nn(CCO)c(N)c1C#N`, the activity change, negative = inhibition is -60.6% (active).

The values above are taken from PubChem BioAssay AID1902 (Broad Institute, 2009).
